In the library only some 8% were active in any assay of this set; here they are far more common.
SARS PLpro yeast = inhibitors of SARS-CoV papain-like protease in yeast | S. cerevisiae expressing SARS-CoV PLpro, growth rescue | hit rate 0.19% among 330,000 | Potency, µM (highest dose often 32.9 µM), inactives show at the highest dose activity, positive = growth rescue, hits mostly activators; calls by dose curve; further: potency means the concentration at half of the fitted maximal effect; 0% is about no effect; nearly all actives have a fitted effect of over 55% in size
MARV entry inh = Marburg virus entry inhibition; Marburg virus pseudotyped entry inhibition, cell reporter; Potency, µM (series often up to 37.8 µM), without a hit: top-dose activity change, negative = inhibition, most hits filed as inhibitors; hit rate 1.8% among 300,000; calls by dose curve; tested in HEK293 cells; further: potency means the concentration at half of the fitted maximal effect; on the % scale 0 is the no-effect control and ±100 the full control effect
HCMV inh = human cytomegalovirus inhibition. HFF cells, HCMV-luciferase reporter, 72 h; stronger effect = lower value. activity change, negative = inhibition, % at 57.5 µM. hit rate 4.5% among 410,000; in the data active means activity change below about -60%; inconclusive means no clear call, values can overlap the other calls; inactive means above about -39%; further: on the % scale 0 is the no-effect control and ±100 the full control effect
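After 16 h attachment at 37C, HFF cells received test compound and HCMV-luciferase (1 PFU/cell); reporter luminescence read 72 h later, data normalized against buffer-only and known inhibitor Salinomycin.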
HCV inhibitor = HCV inhibition; Potency, µM (titrated, usually from 41.8 µM), inactives show at the top dose activity change, negative = inhibition, most hits filed as inhibitors; Huh7.5.1 HCVcc-Cre infection, luciferase reporter, 44 h; hit rate 3.4% among 340,000; AID 651820; active means well fitted inhibition curve with a large enough effect; inconclusive means small, poorly fitted or top-dose-only effect, or another doubt; inactive means no such curve, though single readings can be large or run the other way; further: potency means the concentration at half of the fitted maximal effect; on the % scale 0 is the no-effect control and ±100 the full control effect
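After 44 h co-culture of compound, cells and HCVcc-Cre (~0.5 moi), substrate is added for 15 min at room temperature and luciferase measured over 15 sec. Cells were seeded at 1,000/well and pre-cultured 4 h.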
Lassa entry inh = blocks Lassa virus binding to or entry into cells. hit rate 1.2% among 300,000. AID 540256. Lassa virus pseudotype entry inhibition, cell reporter. Potency, µM (top dose mostly 37.9 µM), for inactives: top-dose activity change, negative = inhibition, actives largely listed as inhibitors; calls by dose curve; tested in HEK293 cells; further: potency means the concentration at half of the fitted maximal effect; on the % scale 0 is the no-effect control and ±100 the full control effect; nearly all actives have a fitted effect of over 50% in size
FMDV antiviral = blocks foot and mouth disease virus; FMDV antiviral cell-based qHTS; Potency, µM (titrated, usually from 57.9 µM), inactives show at the highest dose activity change, negative = inhibition, usual class: inhibitors; hit rate 1.2% among 410,000; AID 1159524; calls by dose curve; tested in HEK293T cells; further: read-out not given here; potency means the concentration at half of the fitted maximal effect; on the % scale 0 is the no-effect control and ±100 the full control effect; nearly all actives have a fitted effect of over 45% in size
Starred values were filed as active, the others as inactive; ? = inconclusive; · = no result shown; ! = not active in a repeat; [ ] = another dose, or the depositor's remark.

SMILES | SARS PLpro yeast | MARV entry inh | HCMV inh | HCV inhibitor | Lassa entry inh | FMDV antiviral
O=C(CCn1c2c(c3ccccc31)CCCC2)NNC(=O)c1ccc(Cl)c([N+](=O)[O-])c1 | -3% | -9% | -29 | 10µM* | -4% | 3%
CCc1ccc(N2C=C(C(=O)OC)C(c3ccc(OC)cc3)C(C#N)=C2N)cc1 (stereo unspecified) | · | · | -77* | · | · | ?
N=c1ccn2c(n1)O[C@H]1[C@@H](CO)[C@H](O)O[C@H]12 | · | · | -98* | ? | · | -20%
COc1ccc(NC(=O)COC(=O)c2cc(Cl)ccc2O)cc1S(=O)(=O)N1CCCCC1 | 2% | 0% | -28 | -24% | -3% | ?
COc1cc(C)cc2oc(=O)c(CC(=O)N3CCN(C(=O)C4COc5ccccc5O4)CC3)c(C)c12 (stereo unspecified) | -5% | · | -39 | 10µM* | · | -20%
CCN(CC)c1ccc(/C=C/[N+](=O)[O-])cc1 | -23% | ? | -114* | 12% | ? | ?
Cc1cc(C)cc(NC(=S)N=Nc2c(O)n(C)c3ccc(S(=O)(=O)N4CCOCC4)cc23)c1 | 20% | ? | ? | ? | -10% | 0%
O=C(Cc1ccc(Cl)cc1)c1c[nH]c(C(=O)NCc2cccnc2)c1 | 1% | · | 25 | ? | · | 7.9µM*
NC(CO)C(=O)NNCc1ccc(O)c(O)c1O (stereo unspecified) | ? | 5µM*! | ? | -1%[8.37 µM] | ? | -16%
COc1ccc(S(=O)(=O)N(CC(=O)Nc2cc(C)cc(C)c2)c2ccc(Cl)cc2)cc1 | · | -16%[46.1 µM] | -32 | · | 8%[46.1 µM] | 0%
Cc1cc([N+](=O)[O-])ccc1-c1ccc(C2Nc3ccccc3C(=O)N2O)o1 (stereo unspecified) | -24% | ? | -99* | 11µM* | ? | -28%
COc1cccc(C(C)(O)c2nc(-c3cccc(C(C)C)c3)cs2)c1 (stereo unspecified) | · | · | -20 | · | · | -27%
COc1ccc(CNC(=O)C2=C(C)C(=O)OC23CCCCC3)cc1 | · | · | 36 | · | -5%[46.1 µM] | 3%
COc1cc2c(cc1NC(=O)COC(=O)[C@@H](NC(=O)c1ccccc1)C(C)C)oc1ccccc12 | 12% | ? | 10 | 7.1µM* | -25% | -6%
Cc1ccc2c(c1)c1c3n2CCN(CC(N)=O)C3CCC1 (stereo unspecified) | 4% | -3%[46.1 µM] | -98* | ? | 24%[46.1 µM] | -3%
Cc1cc(Cl)cc(C)c1OCCn1ccnc1 | -2% | 1.3µM* | ? | -6% | 3.5µM* | -22%
COc1ccc(-c2cn(-c3ccc(OC)cc3)c3[n+]2-c2ccccc2CC3)cc1 | -3% | ? | -97* | -26% | ? | 16µM*
Nc1ccc(C(=O)C(=O)c2ccc(N)cc2)cc1 | -1% | · | -8 | 5% | · | 8%
O=C1Nc2ccccc2Oc2cc(Oc3ccccc3)ccc21 | 4% | -6%[46.1 µM] | -8 | · | -25%[46.1 µM] | 3%
Cc1cc(NS(=O)(=O)c2ccc(NC(=O)c3cc4cc(Br)ccc4oc3=O)cc2)no1 | 2% | 13%[46.1 µM] | ? | 7% | -19% | -2%
Cc1ccc(C(C)C)c(OCCCN2C(=O)NC(C)(C)C2=O)c1 | 8% | ? | -8 | -12% | 12µM* | -24%
COc1ccccc1Oc1coc2c(CN(C)C)c(O)ccc2c1=O | 5% | 9% | -27 | 11% | 11% | -2%
Cc1ccc(C)c(NC(=O)COC(=O)c2cccc(S(=O)(=O)N3CCCC3)c2)c1 | · | · | -11 | · | · | 0%
CC(C)Nc1nnc(SCC(=O)Nc2ccc3c(c2)C(=O)c2ccccc2C3=O)s1 | -15% | ? | 73 | ? | ? | -2%
O=[N+]([O-])c1cc([N+](=O)[O-])c(Oc2cc(F)ccc2F)cc1NN1CCCCC1 | 16% | · | -85* | 2% | · | -17%
SMILES | SARS PLpro yeast | MARV entry inh | HCMV inh | HCV inhibitor | Lassa entry inh | FMDV antiviral
CC(C)(C)NC(=O)C(c1c[nH]c2ccccc12)N(C(=O)Cn1nnc(-c2ccc(F)cc2)n1)c1cccc(O)c1 (stereo unspecified) | 2% | 11µM* | -20 | 10µM* | ? | ?
CC1CCc2nc(NC(=O)CN3CCN(Cc4ccc5c(c4)OCO5)CC3)sc2C1 (stereo unspecified) | 5% | ? | -63* | 32µM* | -16% | ?
NCC12CC3CC(C1)CC(CN)(C3)C2 | 14% | 18µM* | -5 | -1% | -12% | -16%
CC(C)(C)c1nn(-c2ccccc2)c2[nH]c(=O)c(CNCc3ccc4c(c3)OCO4)cc12 | -8% | ? | -32 | -28% | ? | ·
O=C(NN=Cc1ccc(N(CCCl)CCCl)cc1)c1cc(=O)[nH]c(=O)[nH]1 | · | ? | 15 | -14% | ? | -18%
COc1cc(C=CC(=O)c2cc(OC)c(OC)c(OC)c2)cc(OC)c1OC | · | ? | -97* | ? | 7.9µM* | 13µM*
O=C(NCCS(=O)(=O)NCCc1ccccc1)c1ccccc1 | -1% | ? | 19 | -4% | 11% | 54%
COC(=O)C1=C(C)N(Cc2ccccc2)C(=NCc2ccc(OC)cc2)NC1c1cccc(F)c1 (stereo unspecified) | · | -1%[14.2 µM] | · | · | · | ·
Cc1csc(NC(=O)c2cc3c(s2)-c2ccccc2OC3)n1 | 16% | ? | 18 | 11µM* | 15% | -7%
O=C(c1cccs1)N1CCc2ccccc21 | -8% | 25% | 36 | ? | 44%[14.3 µM] | 68%
Cc1ccc(-c2cnc(NCc3c(F)cccc3Cl)n2C)cc1 | · | ? | -23 | · | ? | 32%
CCCCN(CCCNC(=O)c1cc(Nc2cccc(SC)c2)nc2ccccc12)Cc1ccccc1 | · | -2%[46.1 µM] | -99* | · | ? | 0%
CCCCN(C(=O)C(C)Oc1cccc(Cl)c1)c1c(N)n(CCC)c(=O)[nH]c1=O (stereo unspecified) | 1% | 5% | 7 | 25% | 4%[46.1 µM] | -17%
CC1(C)N=C(N)N=C(N)N1c1ccc(CCCCc2ccccc2)cc1 | · | · | -101* | · | · | 3.5µM*
C=C1N(S(=O)(=O)C(F)(F)F)CC[C@@]12c1ccccc1N(C)[C@@H]2c1cn(C)c2ccccc12 | · | · | 6 | · | · | ·
CC1(C)CC(NCc2ccncc2)CC(C)(C)N1 | 1% | 11%[46.1 µM] | -29 | 5% | 1% | 2%
O=C(CCN1C(=O)C2C3C=CC(C3)C2C1=O)N1CCN(c2ccccn2)CC1 (stereo unspecified) | -5% | 1% | -9 | -8% | -23% | 2%
COCCN1Cc2cccc(C(=O)Nc3cccc(-c4nc5ccccc5[nH]4)c3)c2C1=O | -8% | ? | -69* | ? | ? | -12%
CC[n+]1c(/C=C/C=C2/N(C)c3ccccc3C2(C)C)sc2ccccc21 | · | 0.92µM* | · | · | 1.3µM* | ·
COc1ccc(Nc2oc(COc3ccc(OC)cc3)nc2C#N)cc1 | 8% | 6.5µM* | -70* | ? | ? | 0%
CN1C[C@@H]2[C@@H]3C(=O)N(Cc4ccccc4)C(=O)[C@@H]3[C@](Cc3ccccc3)(C1=O)N2C(=O)c1ccccc1 | · | · | -32 | 19% | · | 58%
COc1ccc(C(=O)/C=C/c2ccc(OC)c(O)c2)c(F)c1 | -91% | ? | ? | 14µM* | -27% | 0%
CCCCNC(=O)C(NC(=O)c1cnccn1)C(=O)c1ccccc1 (stereo unspecified) | · | · | -25 | · | · | -5%
CC(=O)N1CC2(CC(c3ccccc3C(F)(F)F)=NO2)CN1c1ccc(Cl)cc1 (stereo unspecified) | · | · | -24 | · | · | ?
